In the assay the test system is VDR homodimer (NR concentration 270 nM). In words: PBM binding z-score (relative to random genomic background probes); higher = stronger binding; sequences stand for … in GC…GCGATTGACAGCGTAGAATGAAGG
The gist of the method:
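Binding buffer was PBS pH 7.4 with 2% milk, 0.02% Triton X-100, 1 mM DTT, 0.2 mg/mL BSA and 0.4 mg/ml salmon testes DNA. In it, ligand-free nuclear receptor dimers were incubated 1 h on custom Agilent 4×180K protein-binding microarrays carrying double-stranded probes. Antibodies against each partner (one per run) detected binding, and z-scores were calculated against random background probes after regression normalization of scanned fluorescence.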
The sequence TCATATAGGTAAAGGTGAAAGCCGAACGATATGA had a PBM binding z-score of -0.196. In the case of ATATGTAGGTTACAACCGGGTCATTCAGGCTATG it was 3.06; in that of CCTAGTCGGTCAAGGTCACACACGCTATAGGTAC, 3.91. The same measure for CCTACTGGGCCAAAGTCATTGATCAGTCAAAGCA: -0.635; for CCTCGGAGGACAACAGGAGGTCAGAACTGCCAGA: 0.781. In the case of GCTCGGAGGTCAAGGTCAGAGCTTTGTCCGTAGA it was 3.21. As to ACTAGCAGGCCAAGGGTCACTCAGGATTAGTCCG, the PBM binding z-score is 1.22. In the case of ATCGATAGGTCGTGAGGTGAGTATACAGAAAGGC it was 0.361; in that of CAAACTAGGTCAAAGGTCAAAGTCGAGCCAACCA, 3.41. In the case of CCAGACAGGTGAATGGTAACTCAGTCTGGTACGC it was -0.492; in that of TGAATGAGGTTATAAGATCATGGAACGTTGCAAA, 0.42.

TCTCGGAGGACACGAAGGTCAGAGCATTCCAGAG displayed a PBM binding z-score of 1.04. For GCTAGTTGGTCAGTAAAAGGACACACACCGGTCG, the PBM binding z-score stood at 0.256.

Regarding TAGCCTAGGTCATCGGGCCAGTATAGTACGCATC, the PBM binding z-score amounted to 0.811. In the case of CGAACTAGATCATTGACAGGACAGTGAATAGTAA it was 0.205. TCTATTAGTTGATGGGCAACCGACGAGTCCGTTT displayed a PBM binding z-score of 0.831. The same measure for CGAACTAGGTCATTGACAGGACAGTCAATAGTAA: 1.07.

Sequence CGAACAAGGTCAAGGACAGTGAATCTCCGCACGC had a PBM binding z-score of 2.3. Regarding TCTCGGAGGACACGAAAGGTCAGAGCTCGACATC, the PBM binding z-score amounted to 0.918. The same measure for TCTGCTAGGTCAACGATGGTCAGCTACTCTGCTA: -0.337; for ATCTCTAGGTAAGACCCAGTTCAGTGAAGAACGC: 1.3; for GCTTGTAGATCAAAGTTAAGAAAGACTAAGCTAA: -0.623. In the case of CCTACTGGGCCATTCAGAGGTAATTGATCATATG it was -0.114; in that of TCAATTAGTTGATTAGGGCAACCGAAACAGCGGA, 0.229. As to GCTTGTAGGTCAAGGTTAAGAAAGACTAAGCTAA, the PBM binding z-score worked out at 0.622.

Regarding CCGAGTAGGTTATGGTGCATTCAGGCAACGGTGA, the PBM binding z-score is 0.619. The same measure for ACACGGAGGACAAAGGTCAGAGCTACGCCAGTGA: 1.17; for GCTTATAGGTAATACAAGGTGAAAGTCCGATTGT: 0.227; for TGATTGAGGTTATAAGATCAGGGAACGTTGCAAA: 0.65. On to GTACCAAGGTGAATAGGTCGTTAATGAGTAGGCG, for which the PBM binding z-score was determined as 0.459.

As to TCTATTAGTTGATTACGGCAACCGAAACAGCGGA, the PBM binding z-score is 0.575. Sequence AGTCAAAGTTCATCTAGATAACGTAAGATATGCT displayed a PBM binding z-score of 4.4. Consider AGAATGAGGTTACCAAAGATCAGGGCAACGCTTG, for which the PBM binding z-score was determined as 0.728. The same measure for TCTAGTTGGTCAGAGGTCACACACTCGAAATGCG: 3.35; for ATCGAAAGGTCGAGGGTGAGTATACCCACCCGAA: 0.138; for TAGCCTTGGTCATGCGGGCCAGTATAGTGTCGGC: -0.904. TATATAGGGTCAAAGGCCAGAGTACGAATGTCGA returned a PBM binding z-score of 2.45. The same measure for ATCTCTTGGTAAAAGTTCAGTGAATCCCGAGGAT: 1.86. In the case of GCCACTGGGGCAAAGCAGGTTACCATAAGGTTGG it was -0.617.

The record behind these values is the supplement of paper PMC6555819.
